# Test results from PubChem BioAssay AID722 (NMMLSC, 2007).
# Hit rate of the full screen: of about 1,300 compounds, about 40 (3%) were called active. Shown is part of a subset that was picked to be rich in actives. A number with no mark means an inactive call. No stated cut-off is given here; in the data, active means inhibition above about 30%; inactive means the rest.
# Target: fMet-Leu-Phe receptor (Homo sapiens) (UniProt P21462)
# Experiment: FPR1 fluorescent ligand binding inhibitors, primary screen, cell-based, flow cytometry, SAR analysis (AID 722)
# Settings: FPR-expressing cells, hits give high values, concentration not given here
# fMet-Leu-Phe receptor (Homo sapiens), sequence (P21462 whole entry, looked up): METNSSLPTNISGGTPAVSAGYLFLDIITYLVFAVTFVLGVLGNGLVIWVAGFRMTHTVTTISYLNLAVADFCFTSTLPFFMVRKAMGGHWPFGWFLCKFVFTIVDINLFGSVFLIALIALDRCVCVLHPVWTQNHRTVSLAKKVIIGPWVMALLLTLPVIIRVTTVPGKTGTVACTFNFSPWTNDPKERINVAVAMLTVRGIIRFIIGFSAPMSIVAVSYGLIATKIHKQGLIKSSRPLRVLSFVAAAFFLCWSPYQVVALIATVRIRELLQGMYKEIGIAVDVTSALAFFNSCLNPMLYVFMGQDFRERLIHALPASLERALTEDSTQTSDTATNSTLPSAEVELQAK
row,Structure (SMILES),inhibition
1,CCOC(=O)c1c(NC(=O)c2ccco2)sc2c1CCC(C)C2 (centres undefined),-0.4%
2,COc1ccccc1-c1c(C(F)(F)F)oc2cc(OC(=O)N3CCOCC3)ccc2c1=O,9.4%
3,O=C(O)CCc1oc2cc(O)ccc2c(=O)c1-c1nc2ccccc2[nH]1,11.1%
4,COc1ccc(-c2c(C(F)(F)F)oc3cc(OC(=O)c4ccco4)ccc3c2=O)cc1OC,43.5% (active)
5,O=C(C(Cc1ccccc1)N1Cc2ccccc2C1=O)N1CCCCCC1 (centres undefined),0.8%
6,COc1ccc(C2/C(=C(\O)c3ccccc3)C(=O)C(=O)N2c2ccc(C)c(Cl)c2)c(OC)c1 (centres undefined),-4.3%
7,COc1cccc(C(=O)N(Cc2ccco2)Cc2ccccc2F)c1,-2.3%
8,COc1ccc(Oc2c(C(F)(F)F)oc3cc(OC(=O)c4c(OC)cccc4OC)ccc3c2=O)cc1,2.9%
9,CCOC(=O)c1c(NC(=O)c2cc3ccccc3o2)sc2c1CCC(C)C2 (centres undefined),-1.7%
10,O=C(C1=C(O)C(=O)N(CCCn2ccnc2)C1c1ccc(Cl)cc1Cl)c1ccco1 (centres undefined),1.7%
11,O=C1C(=O)N(c2nncs2)C(c2ccc(F)cc2)/C1=C(\O)c1ccccc1 (centres undefined),5.9%
12,CCOc1ccccc1C(=O)N(Cc1cccs1)c1ccc(C)cc1,5.8%
13,COc1ccc(C2C(C(=O)c3ccco3)=C(O)C(=O)N2CCN2CCOCC2)c(OC)c1 (centres undefined),49.5% (active)
14,O=C1C(=O)N(Cc2cccnc2)C(c2ccc(Br)cc2)/C1=C(\O)c1ccc(F)cc1 (centres undefined),-5.5%
15,COc1ccc(C2C(C(=O)c3cc4ccccc4o3)=C(O)C(=O)N2CCN(C)C)cc1 (centres undefined),-8.1%
16,CCOc1ccccc1C1CC(=O)NC2=C1C(=O)CC(c1ccccc1Cl)C2 (centres undefined),-7.2%
17,COCCCN1C(=O)C(=O)/C(=C(/O)c2ccc(C)cc2)C1c1ccc(C(C)C)cc1 (centres undefined),2.7%
18,O=C1C(=O)N(CCc2c[nH]c3ccccc23)C(c2ccc(Cl)cc2)/C1=C(/O)c1ccc(F)cc1 (centres undefined),1.5%
19,COc1ccc(C2C(C(C)=O)=C(O)C(=O)N2Cc2ccco2)cc1OC (centres undefined),1.8%
20,Cc1onc(-c2c(Cl)cccc2Cl)c1C(=O)N1CCC(C)CC1,5.9%
21,CCc1cc2c(=O)c(-c3nc4ccccc4[nH]3)c(C)oc2cc1OC(C)=O,-0.7%
22,CCc1cc2c(=O)c(-c3nc4ccccc4n3C)c(C)oc2c(CN2CCCCC2)c1O,-12.9%
23,O=C(C1=C(O)C(=O)N(CCCn2ccnc2)C1c1cccnc1)c1ccco1 (centres undefined),33.2% (active)
24,Cc1ccc(N2C(=O)CSC2c2ccc(C(C)C)cc2)cc1 (centres undefined),-5.6%
